Measured values as given in PubChem BioAssay (NCI).
Compounds without any hit were thinned out: in the full panel of roughly 83,000, 20% have a hit.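 Assay: single dose, 48 h. Readout: percent growth (0 = no net growth; negative = cell death). Active: <10.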 Unmarked numbers belong to inactive results. The source made the active and inactive calls.

Key:
Assay in all cases: NCI-60 one-dose screen, 48 h (100 = growth as untreated, 0 = no growth, -100 = all killed)
Conditions in all cases: 10 µM unless noted
NCI-H23 lung = test system: NCI-H23 lung
NCI-H226 lung = test system: NCI-H226 lung
NCI-H322M lung = test system: NCI-H322M lung
HOP-62 NSCLC = test system: HOP-62 NSCLC
NCI-H460 lung = test system: NCI-H460 lung
HOP-92 NSCLC = test system: HOP-92 NSCLC
NCI-H522 lung = test system: NCI-H522 lung
A549/ATCC NSCLC = test system: A549/ATCC NSCLC
786-0 renal = test system: 786-0 renal
COLO 205 colon = test system: COLO 205 colon
DU-145 prostate = test system: DU-145 prostate
K-562 leukemia = test system: K-562 leukemia
MALME-3M melanoma = test system: MALME-3M melanoma
MDA-MB-231 breast = test system: MDA-MB-231 breast
RXF 393 renal = test system: RXF 393 renal
SF-268 CNS = test system: SF-268 CNS
SF-295 CNS = test system: SF-295 CNS
SF-539 CNS = test system: SF-539 CNS
UACC-257 melanoma = test system: UACC-257 melanoma
M14 melanoma = test system: M14 melanoma

| Compound | growth (NCI-H23 lung) | growth (NCI-H226 lung) | growth (NCI-H322M lung) | growth (HOP-62 NSCLC) | growth (NCI-H460 lung) | growth (HOP-92 NSCLC) | growth (NCI-H522 lung) | growth (A549/ATCC NSCLC) | growth (786-0 renal) | growth (COLO 205 colon) | growth (DU-145 prostate) | growth (K-562 leukemia) | growth (MALME-3M melanoma) | growth (MDA-MB-231 breast) | growth (RXF 393 renal) | growth (SF-268 CNS) | growth (SF-295 CNS) | growth (SF-539 CNS) | growth (UACC-257 melanoma) | growth (M14 melanoma) |
| --- | --- | --- | --- | --- | --- | --- | --- | --- | --- | --- | --- | --- | --- | --- | --- | --- | --- | --- | --- | --- |
| O=C(O)c1c[nH]c2ccccc2c1=O | 96.5% | 105% | 94% | 94.9% | 105% | 87% | 93.1% | 104% | 97.8% | 95.3% | 98.6% | 93.1% | 91.9% | 98.1% | 116% | 102% | 104% | 93.9% | 112% | 101% |
| Cc1ccc2[nH]c3ccccc3c2c1 | 96.9% | 103% | 99.6% | 113% | 99.7% | 100% | 101% | 102% | 93.9% | 109% | 104% | 89.8% | 95.2% | 111% | 112% | 103% | 103% | 101% | 104% | 110% |
| Cc1cc(C)cc(OCC(=O)O)c1 | 97% | 91.4% | 95.9% | 95.5% | 110% | 109% | 93.7% | 104% | 98.2% | 119% | 111% | 93.3% | 92.3% | 106% | 135% | 114% | 96.5% | 96.2% | 100% | 102% |
| NC(=O)N1CCOCC1 | 106% | 100% | 106% | 95.4% | 108% | 72.9% | 94.2% | 106% | 108% | 113% | 123% | 96.6% | 111% | 128% | 117% | 109% | 115% | 117% | 119% | 108% |
| C/C(Cc1ccccc1)=N\O | 109% | 112% | 110% | 118% | 107% | 84% | 106% | 103% | 102% | 116% | 109% | 88.6% | 110% | 113% | 112% | 101% | 117% | 108% | 107% | 105% |
| S=C(Sc1ccc(Cl)cc1)Sc1ccc(Cl)cc1 | 21.8% | -52.5% (active) | 106% | 47.9% | 67.1% | -4.66% (active) | -83% (active) | 45.5% | -14.5% (active) | -54% (active) | 17.2% | -44% (active) | -52.8% (active) | -29.5% (active) | -85.5% (active) | -1.56% (active) | 66% | 37.6% | 88% | -45.1% (active) |
| NC(=O)OCCO | 99.3% | 99.5% | 97% | 105% | 110% | 102% | 96.1% | 99.7% | 95% | 113% | 104% | 82.9% | 84.7% | 109% | 110% | 97.7% | 106% | 108% | 95.6% | 94.6% |
| C#CC(O)c1ccccc1 (stereo not given) | 106% | 99.7% | 104% | 108% | 104% | 85.9% | 102% | 101% | 95.6% | 108% | 110% | 99.3% | 99.7% | 101% | 112% | 112% | 110% | 99.7% | 102% | 101% |
| O=C(NCc1ccccc1)c1cccc([N+](=O)[O-])c1 | 110% | 105% | 96.7% | 94.6% | 103% | 77.8% | 84.1% | 88.2% | 94.9% | 116% | 104% | 102% | 90.5% | 91.1% | 104% | 92.6% | 104% | 102% | 88% | 107% |
| CCOC(=O)c1cc(C)[nH]c(=O)c1C#N | 97.5% | 101% | 93.6% | 97.3% | 114% | 104% | 74.4% | 98.5% | 100% | 114% | 113% | 82.6% | 123% | 116% | 98.1% | 105% | 93.5% | 95.6% | 93% | 102% |
| COC(=O)C1(CC(C)=O)NC(=S)NC(=O)C1C#N (stereo not given) | 99.5% | 108% | 108% | 104% | 134% | 102% | 98.6% | 106% | 105% | 117% | 125% | 104% | 103% | 104% | 107% | 117% | 96.8% | 103% | 118% | 110% |
| COc1cc(C(=O)O)c(O)c(C(C)(C)C)c1 | 102% | 102% | 107% | 104% | 105% | 88.2% | 106% | 102% | 101% | 107% | 106% | 101% | 102% | 103% | 117% | 105% | 102% | 102% | 97.9% | 105% |
| CC(C)c1ncc([N+](=O)[O-])n1C | 103% | 102% | 126% | 118% | 106% | 104% | 96.4% | 96.9% | 108% | 108% | 122% | 123% | 129% | 118% | 115% | 121% | 127% | 98.2% | 97.2% | 103% |
| CCNc1ccc2ccccc2c1N=Nc1ccc(N=Nc2ccccc2)cc1 | 99.4% | 83.6% | 101% | 102% | 84.7% | 98.1% | 90.2% | 102% | 108% | 100% | 121% | 125% | 128% | 93.4% | 118% | 117% | 107% | 104% | 123% | 104% |
| CN(C)c1ccc2nc3ccc(=[N+](C)C)cc-3oc2c1 | 9.83% (active) | 33.2% | 9.08% (active) | 7.12% (active) | 35.3% | 55.9% | -37.4% (active) | 30.7% | 66.1% | -10.3% (active) | 59% | 16.9% | -21.8% (active) | -14.6% (active) | 89.6% | -17.5% (active) | 50.3% | 7.14% (active) | -30.1% (active) | 3.87% (active) |
| CCCCc1ccc2nc(NC(=O)OC)[nH]c2c1 | 14.1% | 63.4% | 50.2% | 24.2% | 2.11% (active) | 60.7% | -9.52% (active) | 18.4% | 16.5% | -45.8% (active) | -2.08% (active) | -20.4% (active) | 48.1% | 13% | 20.9% | 28.8% | -5.83% (active) | -51.1% (active) | 69% | 8.08% (active) |
| CCOc1ccccc1NC(=O)CCl | 71.4% | 86.3% | 107% | 99.8% | 97.3% | 103% | 56.1% | 100% | 108% | 104% | 105% | 86.8% | 92.2% | 83.8% | 93.9% | 91.7% | 87.4% | 114% | 102% | 79.1% |
| CCOC(OCC)C(=O)c1ccccc1 | 127% | 98.9% | 100% | 98.5% | 99.7% | 41.3% | 85.2% | 90.2% | 107% | 104% | 106% | 109% | 93.8% | 111% | 109% | 99.2% | 113% | 88.2% | 85.9% | 101% |
| CCCCCCCCCCCCCCCCCCSC(=N)N | 63.5% | 84.1% | 88% | 81.6% | 52.7% | 11.1% | 90.1% | 80.6% | 61.9% | 3.95% (active) | 59.2% | 40.4% | 82.8% | 29.5% | 71.5% | 60.8% | 80.9% | 86.6% | 80.5% | 60% |
| CC(=O)OC/C(C)=C\CC(C)COC(C)=O (stereo not given) | 112% | 103% | 102% | 96.9% | 102% | 69.8% | 110% | 106% | 96.7% | 104% | 114% | 103% | 102% | 99.7% | 97.1% | 109% | 94.6% | 116% | 102% | 96.4% |
| N#Cc1ccc(OC(=O)Nc2cc(Cl)cc(Cl)c2)cc1 | -10.3% [100 µM] (active) | 1.99% [100 µM] (active) | -3.43% [100 µM] (active) | -13.7% [100 µM] (active) | 0.999% [100 µM] (active) | -35.9% [100 µM] (active) | -31.1% [100 µM] (active) | 4.72% [100 µM] (active) | 9.34% [100 µM] (active) | -85.9% [100 µM] (active) | 18.9% [100 µM] | 6.66% [100 µM] (active) | -32.5% [100 µM] (active) | -52.8% [100 µM] (active) | 10.3% [100 µM] | 12.5% [100 µM] | -23.1% [100 µM] (active) | -4.48% [100 µM] (active) | -20.1% [100 µM] (active) | -25.3% [100 µM] (active) |
| CC(=O)Oc1c(Cl)cccc1-c1ccccc1 | 111% | 98.9% | 92.7% | 103% | 102% | 94.8% | 94.3% | 89.9% | 104% | 111% | 104% | 101% | 111% | 98.4% | 110% | 95.1% | 103% | 104% | 87.6% | 108% |
| CC1CCC(C(C)(C)[N+](C)(C)C)CC1 (stereo not given) | 100% | 100% | 106% | 96.9% | 107% | 101% | 106% | 95.9% | 96.1% | 106% | 102% | 116% | 96.1% | 103% | 111% | 95.8% | 101% | 96% | 99.6% | 98.1% |
| CCOC(=O)C(CCC#N)(CCC#N)C(=O)OCC | 96.6% | 98.4% | 113% | 102% | 103% | 84% | 117% | 102% | 98.4% | 102% | 110% | 115% | 113% | 105% | 104% | 99.2% | 96.4% | 103% | 103% | 89.2% |
| CC1CCC(C)(C)c2ccccc21 (stereo not given) | 97.2% | 90% | 98.9% | 99.9% | 109% | 116% | 93.6% | 98.2% | 101% | 104% | 110% | 115% | 100% | 94.6% | 109% | 104% | 89.2% | 97.2% | 100% | 95.7% |
